Assay results published in PubChem BioAssay (Tox21).
Where “and” joins values, the source holds several entries; their conditions need not be identical. Equal entries are not always repeated. Results filed as inconclusive are left out. Entries that show only a call come without a potency. Where a structure was tested more than once in an assay, its records may differ in their call. Calls of active or inactive are those of the source. Calls follow the shape of the dose curve; as a rule, active = well fitted curve in the direction sought with a large enough effect in the repeat runs; inconclusive = weak or mixed curves; inactive = no such curve, though single readings can be large; an effect the other way counts as inactive or inconclusive.

How the values were obtained:
[1] = A CellTox Green Cytotoxicity Assay to monitor cytotoxicity in HEK293 cells - 32 hour (AID 1224881); also: nearly all actives have a fitted effect of over 40% in size; also: potency is read from the fitted curve at half-maximal effect
How it was run: (§1)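 Real-time, in one plate: 600 HEK293 cells/well with dead-cell DNA dye, pinned compound after 5 h, 37 C incubation over 40 h; viable cells give no appreciable fluorescence.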

[2] = A CellTox Green Cytotoxicity Assay to monitor cytotoxicity in HepG2 cells - 0 hour (AID 1224882); also: nearly all actives have a fitted effect of over 35% in size; also: potency is read from the fitted curve at half-maximal effect
How it was run: (§2)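 Cytotoxicity was tracked as dead-cell DNA fluorescence in HepG2 cells treated with test compounds at 37 C; each time-point value comes from one kinetic series spanning 0, 8, 16, 24, 32 and 40 h.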

[3] = A CellTox Green Cytotoxicity Assay to monitor cytotoxicity in HepG2 cells - 32 hour (AID 1224883); also: nearly all actives have a fitted effect of over 50% in size; also: potency is read from the fitted curve at half-maximal effect
How it was run: as §2

[4] = A CellTox Green Cytotoxicity Assay to monitor cytotoxicity in HEK293 cells - 8 hour (AID 1224884); also: nearly all actives have a fitted effect of over 35% in size; also: potency is read from the fitted curve at half-maximal effect
How it was run: as §1

[5] = qHTS RealTime-Glo MT Cell Viability Assay in HepG2 cells - 16 hour (AID 1224885); also: nearly all actives have a fitted effect of over 50% in size; also: potency is read from the fitted curve at half-maximal effect
How it was run: (§3)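 Luminescence read-out: viable HepG2 cells reduce a prosubstrate to a NanoLuc substrate, giving a signal proportional to live cell number. Reads taken at 0, 8, 16, 24, 32 and 40 h of compound exposure at 37 C.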

[6] = qHTS RealTime-Glo MT Cell Viability Assay in HEK293 cells - 24 hour (AID 1224886); also: nearly all actives have a fitted effect of over 50% in size; also: potency is read from the fitted curve at half-maximal effect
How it was run: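 Nonlytic real-time viability readout: viable cells convert prosubstrate to NanoLuc substrate, giving luminescence proportional to live cell number. HEK293, 600 cells/well, compound added after 5 h, continuous culture at 37 C.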

[7] = qHTS RealTime-Glo MT Cell Viability Assay in HEK293 cells - 8 hour (AID 1224887); also: nearly all actives have a fitted effect of over 50% in size; also: potency is read from the fitted curve at half-maximal effect
How it was run: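 Kinetic, non-lysing viability readout. Seed HEK293 (600/well) with reagent, incubate 5 h at 37 C/5% CO2, pin 23 nL compound in DMSO, incubate at 37 C, read luminescence at 0, 8, 16, 24, 32, 40 h.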

[8] = A CellTox Green Cytotoxicity Assay to monitor cytotoxicity in HEK293 cells - 16 hour (AID 1224888); also: nearly all actives have a fitted effect of over 35% in size; also: potency is read from the fitted curve at half-maximal effect
How it was run: as §1

[9] = qHTS RealTime-Glo MT Cell Viability Assay in HepG2 cells - 0 hour (AID 1224889); also: nearly all actives have a fitted effect of over 50% in size
How it was run: as §3

[10] = A CellTox Green Cytotoxicity Assay to monitor cytotoxicity in HepG2 cells - 8 hour (AID 1224890); also: nearly all actives have a fitted effect of over 45% in size; also: potency is read from the fitted curve at half-maximal effect
How it was run: as §2

SMILES | Potency [1] | Potency [2] | Potency [3] | Potency [4] | Potency [5] | Potency [6] | Potency [7] | Potency [8] | Potency [9] | Potency [10]
CC(C)(c1ccccc1)c1ccc(O)c(C(C)(C)c2ccccc2)c1 | 38.5 µM (active) and 43.6 µM (active) | inactive | 48.5 µM (active) and 43.6 µM (active) | inactive | 54.4 µM (active) and 43.6 µM (active) | 19.3 µM (active) and 30.9 µM (active) | 21.7 µM (active) and 30.9 µM (active) | 43.2 µM (active) | inactive | 48.5 µM (active) and 49 µM (active)
CN(C)P(=O)(N(C)C)N(C)C | inactive | inactive | inactive | inactive | inactive | inactive | inactive | inactive | inactive | inactive
CCC1(c2ccc(N)cc2)CCC(=O)NC1=O (configuration not stated) | – | inactive | inactive | inactive | inactive | inactive | inactive | inactive | inactive | inactive
Nc1ccc([N+](=O)[O-])cc1N | – | inactive | inactive | inactive | inactive | inactive | inactive | inactive | inactive | inactive
CC(C)CON=O | – | inactive | inactive | inactive | inactive | inactive | inactive | inactive | inactive | inactive
CCCCCCCCCc1ccc(O)cc1 | – | inactive | 39.3 µM (active) and 34.7 µM (active) | inactive | inactive | 7.84 µM (active) and 4.9 µM (active) | 6.99 µM (active) and 4.36 µM (active) | inactive | inactive | inactive
ClC(Cl)(Cl)c1ccccc1 | – | inactive | inactive | inactive | inactive | inactive | inactive | inactive | inactive | inactive
CCCCCCCCCC(CC)c1ccc(S(=O)(=O)O)cc1 (configuration not stated) | – | inactive | 54.9 µM (active) and 21.3 µM (active) and 38.9 µM (active) | – | inactive | 44.1 µM (active) and inactive | inactive | – | inactive | inactive and 34.7 µM (active)
CCC[CH2][Sn]([Cl])([Cl])[CH2]CCC | – | inactive | 351 nM (active) and 490 nM (active) | inactive and 49 µM (active) | 701 nM (active) and 616 nM (active) | 111 nM (active) and 138 nM (active) | 111 nM (active) | 786 nM (active) and 24.5 µM (active) | inactive | 14 µM (active) and 13.8 µM (active)
c1ccc(C2CO2)cc1 (configuration not stated) | – | inactive | inactive | – | inactive | inactive | inactive | inactive | inactive | inactive
NC(=O)CN1CCCC1=O | – | inactive | inactive | – | inactive | inactive | inactive | inactive | inactive | inactive
O=C(O)CF | – | inactive | inactive and 19.5 µM (active) | – | inactive | inactive | inactive | inactive | inactive | inactive
CC(C)Nc1ccc(Nc2ccccc2)cc1 | – | inactive | 43.6 µM (active) | – | 54.7 µM (active) and 49 µM (active) | 17.3 µM (active) and 19.5 µM (active) | 15.4 µM (active) and 17.4 µM (active) | 54.9 µM (active) | – | inactive and 49 µM (active)
COP(=S)(OC)Oc1ccc(S(=O)(=O)N(C)C)cc1 | – | inactive | inactive | – | inactive | inactive | inactive | inactive | inactive | inactive
CCCCCCCCCCCCCl | – | inactive and 19.5 µM (active) | inactive and 12.3 µM (active) | – | inactive | inactive | inactive | – | inactive | inactive and 12.3 µM (active)
CCNCC | – | inactive | inactive | – | inactive | inactive | inactive | inactive | inactive | inactive
N#Cc1cccnc1 | – | inactive | inactive | – | inactive | inactive | inactive | inactive | inactive | inactive
C=CC(=O)OCC(CC)(COC(=O)C=C)COC(=O)C=C | – | inactive | 14.2 µM (active) | inactive | 25.2 µM (active) and 13.8 µM (active) | 4 µM (active) and 11 µM (active) | 28.3 µM (active) and 21.9 µM (active) | inactive | inactive | inactive
CC1=C(C(=O)Nc2ccccc2)SCCO1 | – | inactive | inactive | inactive | inactive | inactive | inactive | inactive | inactive | inactive
Clc1ccc(C(Cl)(Cl)Cl)cc1 | – | inactive | inactive | inactive | inactive | inactive | inactive | inactive | inactive | inactive

SMILES | Potency [1] | Potency [2] | Potency [3] | Potency [4] | Potency [5] | Potency [6] | Potency [7] | Potency [8] | Potency [9] | Potency [10]
O=[N+]([O-])/N=C1\NCCN1Cc1ccc(Cl)nc1 | – | inactive | inactive | inactive | inactive | inactive | inactive | inactive | inactive | inactive
O=C1CCCO1 | – | inactive | inactive | – | inactive | inactive | inactive | inactive | inactive | inactive
Cc1ccc([N+](=O)[O-])cc1 | – | inactive | inactive | inactive | inactive | inactive | inactive | inactive | inactive | inactive
C[N+](C)(C)C | – | inactive | inactive | inactive | inactive | inactive | inactive | inactive | inactive | inactive
CCOP(=O)(OCC)OCC | – | inactive | inactive | – | inactive | inactive | inactive | inactive | inactive | inactive
CC(C)(c1ccccc1)c1ccc(O)cc1 | – | inactive | 48.6 µM (active) and 24.5 µM (active) | 8.64 µM (active) and 49 µM (active) | inactive | 43.3 µM (active) and 24.5 µM (active) | 48.6 µM (active) and 34.7 µM (active) | 24.3 µM (active) and 43.6 µM (active) | inactive | inactive and 43.6 µM (active)
CCC(=O)Nc1ccc(Cl)c(Cl)c1 | – | inactive | inactive | inactive | inactive | 44.5 µM (active) and 43.6 µM (active) | – | inactive | inactive | inactive
Oc1ccc(Cl)cc1Cc1ccccc1 | – | inactive | inactive and 33.1 µM (active) | – | 49.6 µM (active) and inactive | 21.9 µM (active) and 19.7 µM (active) | 21.9 µM (active) and 26.3 µM (active) and 21.3 µM (active) | – | inactive | inactive and 31.3 µM (active)
O=NN(c1ccccc1)c1ccccc1 | – | inactive | inactive | – | inactive | inactive | inactive | inactive | inactive | inactive
COP(=O)(NC(C)=O)SC (configuration not stated) | – | inactive | inactive | inactive | inactive | inactive | inactive | inactive | inactive | inactive
Oc1ccc(Cl)cc1Cl | – | inactive | inactive | inactive | inactive | inactive | inactive | inactive | inactive | inactive
CC(C)=CC1C(C(=O)OCN2C(=O)C3=C(CCCC3)C2=O)C1(C)C (configuration not stated) | – | inactive | inactive | – | inactive | inactive | inactive | inactive | inactive | inactive
CC(C)COC(=O)c1ccccc1C(=O)OCC(C)C | – | inactive | inactive | inactive | inactive | inactive | inactive | inactive | inactive | inactive
CC(C)(O)C#N | – | inactive | inactive | inactive | inactive | inactive | inactive | inactive | inactive | inactive
CC[n+]1c(-c2ccccc2)c2cc(N)ccc2c2ccc(N)cc21 | – | inactive | inactive | – | inactive | 6.89 µM (active) and 9.52 µM (active) | 34500 nM (active) | inactive | inactive | inactive
CCCCCCCC[N+](C)(CCCCCCCC)CCCCCCCC | – | inactive | 8.69 µM (active) and 19.5 µM (active) and 13.8 µM (active) | 24.5 µM (active) and 13.8 µM (active) | 15.5 µM (active) and 21.9 µM (active) and 13.8 µM (active) | 548 nM (active) and 138 nM (active) and 2.19 µM (active) | 9.75 µM (active) and 21.9 µM (active) and 15.5 µM (active) | 24.5 µM (active) and 24.6 µM (active) and 15.5 µM (active) | inactive | 21.8 µM (active) and 39 µM (active) and 21.9 µM (active)
N#Cc1c(Cl)c(Cl)c(Cl)c(C#N)c1Cl | – | inactive | 21.5 µM (active) and 3.47 µM (active) | 7.76 µM (active) | 21.5 µM (active) and 6.16 µM (active) | 2.15 µM (active) and 1.23 µM (active) | 12.1 µM (active) and 17.4 µM (active) | 12.1 µM (active) and 8.71 µM (active) | inactive | 48 µM (active) and 13.8 µM (active)
CN(C)c1ccccc1 | – | inactive | inactive | inactive | inactive | inactive | inactive | inactive | inactive | inactive
CN(C)c1nc(=O)n(C2CCCCC2)c(=O)n1C | – | inactive | inactive | inactive | inactive | inactive | inactive | inactive | inactive | inactive
[CH3][Sn]([Cl])([Cl])[Cl] | – | inactive | inactive | inactive | inactive | inactive | inactive | inactive | inactive | inactive
